Screening data as filed in PubChem BioAssay.
The list is not random: actives were taken first. Their share in the collection is about 0.88%.
ERG-DNA inh = inhibitors of human ERG Ets domain-DNA interaction | fluorescence polarization, His-ERG Ets domain / labelled DNA | 0.028% of 370,000 active | Potency, µM (highest dose often 76.9 µM), hits mostly inhibitors | P11308; active means well fitted inhibition curve with a large enough effect in the polarisation, with a control signal flat; inconclusive means small, poorly fitted or top-dose-only effect, or effect the other way, or a change in a side signal; inactive means no such curve, though single readings can be large or run the other way; the % refers to the polarisation;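 further: polarization taken with two DNA probes labelled with fluorescein and Texas red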
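His-tagged ERG Ets domain (1 uM in the protein solution; 300mM KCl, 50mM Tris-HCl, 1mM EDTA, 1mM DTT, pH 7.5) received compound, then a probe mix of 5 nM fluorescein-DNA and 100nM Texas-615-DNA. Fluorescence polarization was read for both dyes.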
GCN5L2 inh = inhibitors of human GCN5L2 histone acetyltransferase; Q92830; GCN5L2 HAT assay, ThioGlo1 CoA-SH fluorescence; Potency, µM (top dose mostly 58.9 µM), actives largely listed as inhibitors; 0.21% of 390,000 active; AID 504327
Target sequence (Q92830 whole entry, looked up): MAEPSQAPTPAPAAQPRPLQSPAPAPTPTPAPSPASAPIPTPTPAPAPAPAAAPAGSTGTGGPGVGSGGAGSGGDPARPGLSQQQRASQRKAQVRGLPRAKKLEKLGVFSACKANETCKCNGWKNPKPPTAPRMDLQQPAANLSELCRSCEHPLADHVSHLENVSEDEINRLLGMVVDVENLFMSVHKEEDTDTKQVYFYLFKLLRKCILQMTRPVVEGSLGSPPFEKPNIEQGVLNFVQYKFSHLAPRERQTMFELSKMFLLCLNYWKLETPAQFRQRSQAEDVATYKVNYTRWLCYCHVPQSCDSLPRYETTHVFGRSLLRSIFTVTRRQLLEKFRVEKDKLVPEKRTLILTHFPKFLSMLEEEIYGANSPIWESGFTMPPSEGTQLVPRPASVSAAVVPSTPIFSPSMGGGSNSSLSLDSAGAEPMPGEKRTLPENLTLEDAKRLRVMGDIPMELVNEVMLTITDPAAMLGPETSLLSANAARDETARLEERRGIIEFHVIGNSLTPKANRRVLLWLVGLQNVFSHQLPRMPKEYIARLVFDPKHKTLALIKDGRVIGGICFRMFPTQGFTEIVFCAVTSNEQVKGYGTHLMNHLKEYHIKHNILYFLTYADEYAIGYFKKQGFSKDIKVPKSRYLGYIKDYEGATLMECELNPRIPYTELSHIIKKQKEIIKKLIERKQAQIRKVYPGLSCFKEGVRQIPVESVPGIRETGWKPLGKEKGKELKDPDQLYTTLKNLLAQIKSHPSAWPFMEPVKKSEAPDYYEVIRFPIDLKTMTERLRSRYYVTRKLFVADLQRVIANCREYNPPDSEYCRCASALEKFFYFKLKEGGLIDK
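Fluorescence readout, Ex340nm/Em540nm: ThioGlo1 (50uM final) reacts with free CoA thiol released as 20nM GCN5L2 acetylates H3(1-25) peptide (75uM) using acetyl-CoA (70uM). Compound and enzyme sat 15 min beforehand; 20 min room-temperature reaction.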
RECQ1 helicase = RECQ1 (human) helicase inhibition | RECQ1 DNA unwinding, red fluorescence kinetic read | Potency, µM (doses to about 57.3 µM), hits mostly inhibitors | 0.54% of 240,000 active | P46063; further: nearly all actives have a fitted effect of over 30% in size
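RECQ1T1 50 nM; forked duplex (20 bp + 30-nt ss tails) 200 nM, ATP 2 mM final; pH 8.0, 2 mM MgCl2, 2.5 ug/ml poly(dI-dC); 15 min compound preincubation; discontinuous kinetic read over 2 h at RT.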
APE1 inh = inhibitors of human APE1 endonuclease | P27695 | recombinant APE1, TAMRA/BHQ-2 abasic DNA cleavage fluorescence | Potency, µM (series often up to 65.8 µM), most hits filed as inhibitors | 0.35% of 350,000 active; further: nearly all actives have a fitted effect of over 55% in size
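Enzyme (0.75 nM final) and test compound are incubated 15 min at room temperature before adding 50 nM quenched THF abasic-site duplex. Cleavage dequenches TAMRA, followed at 525/598 nm over three reads one minute apart.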
WRN inhibitor = blocks human WRN helicase; Q14191; WRN helicase unwinding, fluorescent forked duplex, kinetic; Potency, µM (top dose mostly 114 µM), most hits filed as inhibitors; 0.46% of 360,000 active; AID 651768; further: nearly all actives have a fitted effect of over 55% in size
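Primary qHTS, 1536-well format. 20 nM WRN + compound, 15 min RT; start with 100 nM forked fluorophore/quencher duplex, 2 mM ATP (final); kinetic read ex 525/em 598 nm.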
BLM inh = inhibitors of human Bloom syndrome helicase BLM; 0.2% of 350,000 active; Potency, µM (titrated, usually from 56.1 µM), hits mostly inhibitors; P54132; recombinant BLM DNA unwinding, fluorescence dequenching; AID 2528; further: nearly all actives have a fitted effect of over 35% in size
A number is an active result; i = inactive; ? = inconclusive; nt = not tested or not shown; [ ] = another dose, or the depositor's remark. Unless noted, the call rests on the fitted dose curve; in most records, active means well fitted curve in the direction sought with a large enough effect; inconclusive means small, poorly fitted or top-dose-only effect, or another doubt; inactive means no such curve, though single readings can be large; an effect the other way counts as inactive or inconclusive.

SMILES	ERG-DNA inh	GCN5L2 inh	RECQ1 helicase	APE1 inh	WRN inhibitor	BLM inh
CCCCn1c(NC(=O)c2ccccc2)c(C#N)c2nc3ccccc3nc21	nt	?	3.5µM	?	i	1.6µM
O=C(O)c1ccccc1NS(=O)(=O)c1ccc(NNC(=S)Nc2ccc(OC(F)F)cc2)c([N+](=O)[O-])c1	i	22µM	?	i	?	i
CCC(=O)Nc1sccc1C(=O)OC	i	i	i	i	i	i
Cc1cccc(OCCc2c(C)[nH]c(=S)[nH]c2=O)c1	28µM	i	i	i	i	i
C=CCN1C(=O)/C(=C2/C(=O)N(CC(=O)O)c3ccccc32)S/C1=N/c1nccs1	nt	?	16µM	13µM	nt	i
O=C1OC2(c3ccccc31)c1ccccc1-c1ccccc12	i	nt	nt	nt	i	nt
CN(C)c1ccc(Cc2cc3c(O)ccc(O)c3cc(Cc3ccc(N(C)C)cc3)c2=O)cc1	nt	nt	nt	nt	13µM	nt
COc1ccc(OC)c(S(=O)(=O)N2CCC(C(=O)NCc3ccccn3)CC2)c1	i	i	nt	i	i	i
CCCCNC(=O)c1ccc2nc(-c3ccco3)c(-c3ccco3)nc2c1	i	i	i	i	79.4µM	15.8µM
COc1ccccc1CNC(=O)CCc1c(C)nc2c(c(C)nn2-c2ccc(C)c(C)c2)c1C	i	i	nt	nt	nt	i
Cc1cccc(SCc2noc(C(=O)NCC3CCCO3)c2C(=O)O)c1 (centres undefined)	i	i	i	i	i	i
Cc1ccc(OCCn2cc(/C=N/NC(=O)c3ccncc3)c3ccccc32)cc1	?	i	25.1µM	i	i	i
CCN1CCc2c(sc(NC(=O)CSc3ccccc3)c2-c2nc3ccccc3s2)C1	i	i	nt	nt	nt	i
CC(=O)Nc1ccc(-c2csc(NC(=O)C3CC(=O)N(c4ccc5c(c4)OCCO5)C3)n2)cc1 (centres undefined)	22µM	i	i	i	i	i
O=C1CCC=C1[C@@H](O)CCc1ccccc1	nt	nt	i[11.5 µM]	i[12.4 µM]	nt	i[12.4 µM]
Cc1cc(=O)oc2c3c(cc(OCC(=O)N[C@@H](C)C(=O)O)c12)OC(C)(C)CC3	i	i	nt	i	i	i
CCCOc1ccc(N)cc1N	i	i	i	i	56.2µM	i
Cc1c(Br)c(O)c(Br)c(O)c1/C=N/n1c(-c2ccccc2)n[nH]c1=S	i	i	nt	i	44.7µM	i
Cc1ccc(S(=O)(=O)N2[C@@H](c3ccc(C(C)(C)C)cc3)C(C(=O)O)=CC[C@H]2c2cccc(Cl)c2)cc1	i	?	nt	i	71µM	nt
OC[C@@H]1OC(O)[C@H](O)[C@H](O)[C@H]1O (some centres undefined)	nt	i	i	i	nt	i
Cc1ccc2c(c1)C(c1ccccc1)N(C(=O)c1ccccc1F)CC(=O)N2 (centres undefined)	i	i	nt	nt	nt	i
CNC(=O)CSc1nnc(-c2ccco2)n1-c1cc(C)ccc1C	i	i	nt	i	i	i
O=C(c1ccc(CSc2nc3ccncc3n2Cc2ccccc2F)cc1)N1CCCCCC1	i	i	nt	nt	nt	i
CCCn1c(O)c(/C=C2\C=NN=C2c2ccccc2)sc1=S	i	2.24µM	i	i	i	i
CCCCCCCCCCCNC(=O)c1ccoc1C	i	i	i	i	50µM	i
SMILES	ERG-DNA inh	GCN5L2 inh	RECQ1 helicase	APE1 inh	WRN inhibitor	BLM inh
Cn1c(=O)c2cc(C(=O)N3CCN(c4ccc(Cl)cc4)CC3)sc2c2ccccc21	i	i	nt	nt	nt	i
Cc1nnc(NC(=O)c2cc(-c3ccco3)nc3ccccc23)s1	nt	?	nt	i	nt	nt
O=C(Nc1ccc(S(=O)(=O)Nc2nccs2)cc1)c1nn(-c2ccccc2)ccc1=O	i	?	nt	?	79µM	?
CCC(NC(=O)NCc1ccccc1)(C(F)(F)F)C(F)(F)F	i	i	i	i	i	i
O=C(CCCCCNC(=O)c1ccccc1Br)N=Nc1c(O)[nH]c2ccccc12	i	i	i	25µM	i	i
Cc1ccccc1NS(=O)(=O)c1ccc(OCCNS(C)(=O)=O)cc1	7.08µM	i	i	i	i	i
Cc1ccc(CN(Cc2ccco2)C(=O)COc2cc(C)c(Cl)c(C)c2)cc1	i	i	nt	nt	nt	i
Cc1ccc(S(=O)(=O)Cc2nc(-c3ccc(C(=O)NCc4ccccc4F)cc3)oc2C)cc1	i	25µM	nt	nt	nt	i
C=CCN1C(=O)/C(=C\C=C2\N(C)c3ccccc3C2(C)C)SC1=S	?	i	1.4µM	i	?	?
Cc1ccc(-n2c3nc(=O)[nH]c(=O)c-3cc3c(C)nn(-c4ccccc4)c32)cc1Cl	i	i	nt	nt	nt	i
CCOC(=O)c1ccccc1NC(=O)N1CCN2CCCCC2C1 (centres undefined)	i	i	nt	nt	nt	i
COc1ccc(-n2c(-c3ccc(Cl)cc3Cl)n[nH]c2=S)c(OC)c1	i	i	nt	i	79.4µM	i
NCCCC[C@H]1NC(=O)[C@H](CCC(=O)O)NC(=O)c2cc([N+](=O)[O-])cc(I)c2OCC[C@@H](C(N)=O)NC1=O	i	i	i	?	10µM	i
CCN(CC)C(=S)S	nt	i	nt	nt	nt	i
CSCC[C@H](NC(=O)[C@H](CC(C)C)NC(=O)CNC(=O)[C@@H]1CCCN1C(=O)[C@H](Cc1ccccc1)NC(=O)[C@H](Cc1ccccc1)NC(=O)[C@H](CC(=O)O)NC(=O)[C@H](Cc1cnc[nH]1)NC(=O)[C@H](CCSC)NC(=O)[C@@H](N)CC(=O)O)C(N)=O	nt	i	11.2µM	?	nt	i
COc1cc(/C=C2\SC(=Nc3ccccc3OC)NC2=O)ccc1O	i	i	nt	i	i	i
CC(=O)C(C(C)=O)C(NC(=O)c1cccnc1)(C(F)(F)F)C(F)(F)F	i	i	i	i	89.1µM	i
CC1(C(=O)NS(=O)(=O)c2ccccc2C(F)(F)F)CCN1C(=O)C1CCCCC1 (centres undefined)	nt	nt	nt	nt	i	nt
O=C(NCCN1CCOCC1)C1(C(F)(F)F)CC(CCCO)CCCO1 (centres undefined)	nt	nt	i	i	nt	i
C=C1C=C(C(F)F)n2ncc(C(=O)NCCc3ccc(OC)c(OC)c3)c2N1	nt	nt	nt	i	nt	nt
CCn1c2ccccc2c2cc(NC(=O)CSc3nnc(-c4ccc(OC)c(OC)c4)n3N)ccc21	i	5.6µM	i	i	i	i
Cc1ccc(-n2c(O)c(C=Nc3ccccc3-c3n[nH]c(=S)[nH]c3=O)c3ccccc3c2=O)cc1C	i	?	i	i	79.4µM	?
O=C1Nc2ccccc2C(=O)C1(Cl)Cc1ccccc1 (centres undefined)	i	i	i	i	45µM	i
C=CCc1ccccc1OCc1nc2ccccc2n1CC	i	i	nt	nt	nt	i
O=[N+]([O-])c1cccc(C=Nc2cccc3ccccc23)c1O	i	35µM	nt	i	i	i
C[C@H]1O[C@@H](O[C@H]2CC[C@@]3(C)C(CC[C@]4(C)C3C=C[C@]35OC[C@@]6(CCC(C)(C)C[C@H]63)[C@@H](O)C[C@]54C)[C@]2(C)CO)[C@H](O)[C@@H](O[C@@H]2O[C@H](CO)[C@@H](O)[C@H](O)[C@H]2O)[C@H]1O (some centres undefined)	i	i	nt	21µM	i	nt
CC(C)n1c(=O)[nH][nH]c1=S	i	14µM	i	i	56µM	i
CC(O)c1cccc2cc(C(O)CNC(C)(C)C)oc12 (centres undefined)	nt	i	i	i	nt	i
Cc1occc1C(=O)NCCCCNC(=O)c1ccoc1C	i	i	i	i	i	i
